Measured values published in PubChem BioAssay (NCI).
This is part of a sample that, as a whole, favours compounds with a hit. Of some 79,000 tested, about 15% had one in any assay. Values without a mark were called inactive. Activity calls are given as the source filed them. Cut-off read from the data, not from the text of the source: active = growth inhibition above about 70%; inactive = the rest. Where a SMILES comes first, the peptide text is derived from it. [ ]: non-standard residue; d: D form. The star is where a group is joined. ξ: configuration not given here. Cbz = O=C(OCc1ccccc1)*; ξNva = CCCC(N)C(=O)O

Key:
[1] = NCI Yeast Anticancer Drug Screen. Data for the rad50 strain (AID 155);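 note: 0% = growth of vehicle-only cultures of the same strain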; details: S. cerevisiae rad50 strain growth inhibition; at 50.0 µM; stronger effect = higher value
Summary of the method: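 Relative growth inhibition (compound vs vehicle) was measured in yeast with a defined repair-gene alteration.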

[2] = NCI Yeast Anticancer Drug Screen. Data for the mec2-1 strain (AID 157); details: S. cerevisiae mec2-1 strain, at 50.0 µM, stronger effect = higher value
Summary of the method: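 Vehicle-treated cultures served as reference for growth inhibition of compound-exposed mec2-1 yeast.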

[3] = NCI Yeast Anticancer Drug Screen. Data for the sgs1 mgt1 strain (AID 161);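 note: 0% = growth of cultures given vehicle only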; details: S. cerevisiae sgs1 mgt1 strain, at 50.0 µM, stronger effect = higher value
Summary of the method: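 Test agents were incubated with a DNA-repair-mutant yeast strain. Growth was then read and compared against vehicle-treated controls.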

[4] = NCI Yeast Anticancer Drug Screen. Data for the cln2 rad14 strain (AID 165);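 note: 0% = growth equal to vehicle treated cultures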; details: S. cerevisiae cln2 rad14 strain, at 50.0 µM, stronger effect = higher value
Summary of the method: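 Each compound was tested on cln2 rad14 yeast. Inhibition of growth was calculated against vehicle-exposed controls.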

[5] = NCI Yeast Anticancer Drug Screen. Data for the bub3 strain (AID 167); details: S. cerevisiae bub3 mutant strain, at 50.0 µM, stronger effect = higher value
Summary of the method: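 Screening used yeast with an engineered genetic alteration affecting cell cycle control. Compound-exposed cultures were compared with vehicle cultures, and reduced growth was taken as inhibition.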

[6] = NCI Yeast Anticancer Drug Screen. Data for the mlh1 rad18 strain (AID 175); details: S. cerevisiae mlh1 rad18 strain growth inhibition; at 50.0 µM; stronger effect = higher value
Summary of the method: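 Vehicle-treated cultures served as the reference for growth inhibition in a yeast strain carrying DNA damage repair alterations exposed to each compound.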

Row | SMILES | growth inhibition [1] | growth inhibition [2] | growth inhibition [3] | growth inhibition [4] | growth inhibition [5] | growth inhibition [6]
1 | Cc1[nH]c(/N=C/c2ccc(N(C)C)cc2)c(C#N)c1C | -10.1% | -0.6% | -18.4% | -8% | -5.75% | -7.75%
2 | Cc1ccc(/C=C/C(=N/NC(=O)c2ccccc2)C(C)CN(C)C)cc1 (stereo not given) | 6.6% | 5.65% | 6.45% | -11.2% | 0.25% | 12.9%
3 | COc1ccc(C(NC(N)=O)c2cc3c(cc2OC(C)=O)OCO3)c(OC)c1 (stereo not given) | 10.8% | 4.65% | -2.45% | 22.4% | -3.25% | 16.3%
4 | Cc1ccc(NC(=O)C2c3ccccc3-c3ccccc32)cc1 | 39.4% | 16.6% | 16.9% | -8.35% | 10.9% | 21.1%
5 | Brc1cccc(-c2nnc(-c3ccccc3)o2)c1 | -4.15% | -11.7% | -8.4% | -41.5% | -0.4% | -12.1%
6 | Cc1c(Cl)c2ccc(N(C)C)cc2[nH]c1=O | -2.9% | 0.45% | -0.1% | -6.35% | 11.2% | 7.65%
7 | COc1ccc(-c2nc(-c3cc4c(ccc5ccccc54)oc3=O)cs2)cc1 | 24.4% | 18.5% | 1.45% | 15% | 0.9% | -41.5%
8 | Clc1cccc(Cl)c1/C=N/N1CCN(/N=C/c2c(Cl)cccc2Cl)CC1 | 18.9% | 10.1% | 17.9% | 6.45% | -4.1% | 0.7%
9 | O=C1/C(=C/c2ccccc2)CN(C(=O)OCC(Cl)(Cl)Cl)C/C1=C\c1ccccc1 | 2.6% | 7.3% | -31.4% | 4.9% | -11% | -57.7%
10 | Nc1cccc(Oc2ccc([N+](=O)[O-])cc2)c1 | 16.9% | 25% | 28.3% | 17.2% | 32.5% | 24.7%
11 | Cc1ccccc1-n1c(C)nc2cc(NC(N)=S)ccc2c1=O | -19.1% | -3.05% | 0% | -24.5% | -5.9% | -17.7%
12 | CC(C)SCCC#N | 13% | -8.55% | -13.1% | -5.5% | -3.7% | -4.75%
13 | CC1CC(=O)Nc2ncccc2N1 (stereo not given) | 5.75% | -4.2% | 4.2% | -28.6% | 8.05% | -9.45%
14 | Cc1c(-c2ccccc2)nc(N(C)C)oc1=O | 19% | -5.05% | -6.8% | -9% | -16.2% | -7.8%
15 | O=C1c2ccccc2C(=CC=C2c3ccccc3Sc3ccccc32)c2ccccc21 | 11.9% | 25.9% | -35% | 9.55% | 24.2% | -5.75%
16 | CN(/N=C\c1ccccc1)C(c1ccccc1)N(C)/N=C/c1ccccc1 (stereo not given) | -6.45% | -8.3% | 15.2% | -11.7% | -17.3% | -2.8%
17 | Cc1ccc(NC(=O)C(=O)C2NC(=S)NC2=O)c([N+](=O)[O-])c1 (stereo not given) | 8.35% | 3.25% | 17.8% | 20.1% | 5.6% | 8.55%
18 | N#Cc1sc2nc3c(c(-c4ccccc4)c2c1N)CCCC3 | -8.3% | -4.65% | -0.95% | -8.4% | -8.1% | -5.75%
19 | CCOc1ccc([N+](=O)[O-])cc1 | -28.8% | 3.9% | -2.65% | -40.2% | -3.5% | -31.9%
20 | COc1nc(NC2OC(CO)C(O)C(O)C2O)cc(=O)[nH]1 (stereo not given) | -4.2% | -7.45% | 1.45% | -3.15% | -37.7% | -6.45%

Row | SMILES | growth inhibition [1] | growth inhibition [2] | growth inhibition [3] | growth inhibition [4] | growth inhibition [5] | growth inhibition [6]
21 | O=[N+]([O-])c1cc(Br)c(F)cc1F | -22.2% | 4.85% | -5.2% | -32.2% | -2.55% | 31.1%
22 | CSc1nc(-c2ccccc2)c2c(n1)-c1ccccc1CC2 | -4.95% | -6.1% | 3.05% | -2.4% | 17.9% | -2.35%
23 | Cc1cc2c(C(C)C)c(O)c(O)c(C=Nc3ccc4ccccc4c3)c2c(O)c1-c1c(C)cc2c(C(C)C)c(O)c(O)c(C=Nc3ccc4ccccc4c3)c2c1O | 7.3% | -5.2% | -6.15% | -42.1% | -4.6% | 1.2%
24 | Cc1c(C)c(C)c(S(=O)(=O)NCCCNS(=O)(=O)c2c(C)c(C)c(C)c(C)c2C)c(C)c1C | 3.85% | -28.7% | -7.2% | 7.7% | -4.95% | -1.1%
25 | CCCCC(=O)CCCCCCCCC(=O)CCCC | 0.7% | -8.65% | -19.8% | -31.2% | -4% | -19.8%
26 | CC1(C)CC(=O)C(C(CCC2CCCCC2=O)C2C(=O)CC(C)(C)CC2=O)C(=O)C1 (stereo not given) | 38.5% | 7.95% | 10% | 1.95% | 9.35% | 19.6%
27 | O=[N+]([O-])c1ccc2c(N3CCC(CCCC4CCN(c5ncnc6cc([N+](=O)[O-])ccc56)CC4)CC3)ncnc2c1 | 2.55% | -16.7% | 39% | 19.2% | -10.8% | -2.9%
28 | CN(C)/C(=N/C(=O)Nc1ccccc1)SCc1ccccc1 | -10.5% | -3.9% | 0.45% | -32% | -9.1% | -1.2%
29 | Nc1nc2c(C(=O)c3ccco3)nnn2c2cccc(Cl)c12 | 10.7% | -2.7% | 11.6% | 11.2% | 8.95% | 5.85%
30 | CCCC(NC(=O)CNC(=O)OCc1ccccc1)C(=O)O (stereo not drawn) (Cbz-Gly-[ξNva]-OH) | 31.6% | 7% | 2.35% | 19.9% | 5.45% | 3.95%
31 | CCCCOP(=O)(Cc1ccc(Cl)cc1Cl)OCCCC | 99.5% (active) | 99.7% (active) | 99.5% (active) | 99% (active) | 99.4% (active) | 99.5% (active)
32 | O=C1CCc2cc3c(cc21)CC1(Cc2cc4c(cc2C1)CCCC4)C3 | -28.4% | -8.8% | -22.2% | -18.1% | 17.2% | -20.3%
33 | NC(CCNCCc1ccccc1)CNCCc1ccccc1 (stereo not given) | 29.7% | -11.6% | 10.9% | -2.85% | -6.5% | -7.15%
34 | O=C(Cc1nc2sc3c(c2c(=O)[nH]1)CCCC3)Nc1ccccc1 | -3.1% | -12.3% | 0.05% | 5.9% | -4% | -17.6%
35 | CCCCCCCCOC(=O)Nc1ccc(S(=O)(=O)CC)cc1 | -3.3% | -7.2% | -23.3% | -31.9% | -2.15% | -22.2%
36 | CCc1nc(=S)c2cnn(-c3ccccc3)c2[nH]1 | 16.4% | 1.1% | 11.2% | -33.5% | 8.05% | 23.6%
37 | CCCCCCCCC(C)C | 1.25% | 3.35% | -0.3% | 10.8% | 1.65% | -2.65%
38 | CN(C)/C(=N\N=C(/c1ccc(Cl)cc1)N(C)C)c1ccc(Cl)cc1 | -15.8% | -8.25% | 1% | -24.9% | -11.1% | -19.1%
39 | CCCCNS(=O)(=O)c1ccc(-c2ccc3c(c2)-c2ccc(S(=O)(=O)NCCCC)cc2S3(=O)=O)cc1 | 28.3% | 7.05% | 1.5% | -33.2% | 20.1% | 9.7%
40 | Cc1nc(-c2ccccc2)oc1-c1ccccc1 | 8.6% | -1.5% | -1.7% | 6.95% | 0.05% | -4.35%
